The record followed here is PubChem BioAssay AID1942 (Johns Hopkins Ion Channel Center, 2009).

Among all 2,400 compounds or so, about 580 (24%) were called active. The list is a sample of the results. Values without a mark were called inactive.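 Rule for the calls: active = activity change at or above the mean plus 3 SD of buffer wells without dofetilide, per plate; inactive = the rest.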

Potassium voltage-gated channel subfamily KQT member 2 (Rattus norvegicus), sequence (O88943 whole entry, looked up): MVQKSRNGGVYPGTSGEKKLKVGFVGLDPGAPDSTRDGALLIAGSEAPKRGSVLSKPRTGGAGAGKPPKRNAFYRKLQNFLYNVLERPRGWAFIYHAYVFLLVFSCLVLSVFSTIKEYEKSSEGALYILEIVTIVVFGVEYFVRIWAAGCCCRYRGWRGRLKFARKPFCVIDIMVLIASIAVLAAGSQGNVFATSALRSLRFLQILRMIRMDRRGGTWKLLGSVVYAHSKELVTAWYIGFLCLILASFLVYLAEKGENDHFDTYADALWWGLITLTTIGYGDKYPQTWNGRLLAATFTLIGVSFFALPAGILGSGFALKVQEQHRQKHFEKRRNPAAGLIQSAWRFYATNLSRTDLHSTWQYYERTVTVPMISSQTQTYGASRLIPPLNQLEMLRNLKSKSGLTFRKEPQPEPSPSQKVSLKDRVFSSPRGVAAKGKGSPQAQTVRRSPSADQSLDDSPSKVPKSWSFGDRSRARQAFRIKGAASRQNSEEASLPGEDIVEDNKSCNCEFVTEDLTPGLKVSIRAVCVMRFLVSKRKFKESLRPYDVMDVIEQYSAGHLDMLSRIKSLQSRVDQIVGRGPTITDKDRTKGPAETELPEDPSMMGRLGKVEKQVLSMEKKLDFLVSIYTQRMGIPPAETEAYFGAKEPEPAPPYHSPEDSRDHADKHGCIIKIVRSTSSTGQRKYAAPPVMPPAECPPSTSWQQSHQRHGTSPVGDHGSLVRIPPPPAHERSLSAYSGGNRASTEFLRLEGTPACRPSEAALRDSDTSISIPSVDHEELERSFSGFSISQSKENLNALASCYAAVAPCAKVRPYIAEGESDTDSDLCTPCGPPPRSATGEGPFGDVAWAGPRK

The test addresses Potassium voltage-gated channel subfamily KQT member 2 (Rattus norvegicus) (UniProt O88943). The experiment in a line: rat KCNQ2 channel activation by compounds alone, confirmation, counter-screen for hERG block protector project, cell-based, CHO, FluxOR thallium flux (AID 1942).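 Note: normalized value minus buffer-control mean plus three SD of buffer wells.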 The following applies: CHO-KCNQ2 cells, FluxOR thallium flux fluorescence; at 10 µM; hits give high values.
As to `Cc1ccc(C(=O)N2CCN(c3ccccc3)CC2)cc1S(=O)(=O)N1CCCC1`, the activity change, less the hit threshold was 1.9% (active). Next, `COc1cc(S(=O)(=O)n2cnc(C)c2)ccc1Cl`: -21.2%. Next, `CN1C(=O)C2(OCC(C)([N+](=O)[O-])CO2)c2ccccc21` (configuration not stated): -9.8%; `CC1CCc2sc(-c3n[nH]c(=S)o3)cc2C1` (configuration not stated): 20.7% (active). For `CC(Oc1ccc(Cl)cc1Cl)C(=O)Nc1cccnc1` (configuration not stated), the activity change, less the hit threshold is -25.1%. Next, `Cc1ccccc1NC(=O)CN1C(=O)S/C(=C\c2ccc(-c3cccc(C(=O)O)c3C)o2)C1=O`: -22.4%; `Cc1ccc(/C(O)=C/C(=O)C(=O)NC23CC4CC(CC(C4)C2)C3)cc1`: 1.2% (active); `CCOC(=O)NC(=S)Nc1ccc(C(C)(C)C)cc1Br`: 2.1% (active). With `Cc1cccc(NC(=S)NC(=O)c2cc(-c3ccccc3)nc3ccccc23)c1`, the activity change, less the hit threshold is -14.7%.

With `O=C1c2ccccc2C(=O)N1Cc1nc2ccccc2c(=O)n1CCCn1ccnc1`, the activity change, less the hit threshold is -20.6%.

With `CCOC(=O)c1c(O)c2ccccc2n(C)c1=O`, the activity change, less the hit threshold was -10.3%. Next, `COc1ccc(C(=O)NC(=S)N2CCC(C)CC2)cc1`: -13.2%; `CC(C)OC(=O)c1c2nc3ccccc3nc2n2c1[nH]c(=O)c1ccccc12`: 83.4% (active); `CSc1nc(-c2ccco2)cc(C(F)(F)F)c1C#N`: -9.1%. `O=C(c1ccccc1)N1CCc2ccccc21`: the activity change, less the hit threshold was -14.8%. With `CCN(/N=C/c1ccc(Cl)cc1)c1cc(=O)n(C)c(=O)[nH]1`, the activity change, less the hit threshold was -19%. On to `C[n+]1ccccc1/C=C/c1ccc(C#N)cc1`, for which the activity change, less the hit threshold is -12.2%. `O=C(Cn1c(=O)oc2ccccc21)Nc1ccc(F)c(F)c1`: the activity change, less the hit threshold was -17.1%. Regarding `S=c1nc(-c2ccccc2)c(-c2ccccc2)n[nH]1`, the activity change, less the hit threshold was -18.5%.

For the compound `O=C(c1cncc(Br)c1)N1CCc2ccccc2C1`, the activity change, less the hit threshold is -24.3%. Next, `C/C=C(\C)CN1CCN(c2cccc(C)c2C)CC1`: -16.9%; `Cc1cc(C)c(NC(=O)C2CC3CCC2C3)c(C)c1` (configuration not stated): 75.9% (active); `O=C(CN1CCCCCC1)Nc1ccc(Oc2ccccc2)cc1`: -20.3%. With `CN1C(=O)CSc2ccc(NC(=O)N3CCc4ccccc43)cc21`, the activity change, less the hit threshold was -21.5%.

`O=C(NC(=S)N1CCCCCC1)c1ccc(Cl)cc1Cl`: the activity change, less the hit threshold was 7.1% (active). Take `COc1ccc(NC(=O)c2onc(C)c2Cl)cc1`: the activity change, less the hit threshold is -22.4%. Next, `CCOC(=O)c1c(-c2ccc(C)o2)csc1NC(=S)NC(=O)N(C)C`: 24.3% (active); `CC(/C=C1\N=C(SCc2ccccc2Cl)SC1=O)=C\c1ccccc1`: -10.1%. Next, `Cc1ccc(S(=O)(=O)Nc2ccc(O)c3ccccc23)c(C)c1`: -27%; `CC(C)(C)c1csc(NNC(=O)c2ccc(Cl)cc2)n1`: -7.6%; `CN(CC(=O)Nc1nc2ccccc2s1)S(=O)(=O)c1ccc(Cl)cc1`: -27%. With `CCCCOC(=O)Nc1nnc(C(C)C)s1`, the activity change, less the hit threshold is -15.9%.

As to `COc1ccc(COC(=O)C2CCN(S(=O)(=O)c3cccs3)CC2)cc1`, the activity change, less the hit threshold is -20.1%. Next, `COc1ccc(-c2cn3nc(SCC(=O)NC4CCCCC4)ccc3n2)cc1`: -7.9%; `CCOc1ccc(N=Nc2ccc(O)c3ncccc23)cc1`: -5.6%. For `CC(NC(=O)c1ccc(Br)cc1)c1ccc2c(c1)CCCC2` (configuration not stated), the activity change, less the hit threshold is 33.3% (active).

Take `Cc1ccc2cc(CN(CCCN(C)C)C(=S)NCc3ccccc3)c(=O)[nH]c2c1C`: the activity change, less the hit threshold was -23.9%. As for `COCCCNC(=O)CCc1nnc(Cc2ccc(-c3ccccc3)cc2)o1`, the activity change, less the hit threshold is -5.1%. On to `OC(CCN1CCOCC1)c1ccccc1` (configuration not stated), for which the activity change, less the hit threshold is -33.4%.

As to `N#Cc1c(-c2ccco2)c2c([nH]c1=S)CCCC2`, the activity change, less the hit threshold was -16.2%. Next, `COc1ccc(-c2oc3ccccc3c(=O)c2OC(C)=O)cc1`: 7.3% (active); `CC(C)Cn1c(=S)[nH]c2cc(Cl)ccc21`: 6.5% (active); `S=c1[nH]nc(CSc2nc3ccccc3s2)n1C1CCCCC1`: -2.2%.

On to `O=C(CC1CCCC1)Nc1ccc2c(c1)CCC2`, for which the activity change, less the hit threshold was 54.5% (active).

As for `Oc1c(Cl)cc(CN2CCCCC2)c2cccnc12`, the activity change, less the hit threshold is -12.8%. Next, `Cc1ccc(O)c(Sc2cc(C)ccc2O)c1`: 2% (active); `CSc1nc(C)c2c(n1)N(c1ccc(C(C)C)cc1)CC2`: -17.3%.

Consider `Cc1c(C)n(CCN(C)C)c2ccc(C(=O)OCCN(C)C)cc12`, for which the activity change, less the hit threshold was -12.7%. For `O=C(CSc1ccccc1)N1CCN(S(=O)(=O)c2cccs2)CC1`, the activity change, less the hit threshold is -6.8%. Regarding `Cc1ccc(N=Nc2ccc(O)c3ncccc23)cc1`, the activity change, less the hit threshold was -4.3%. Next, `CCOc1ccc(NC(=O)c2ccc(NC(=O)CSc3nc4ccccc4c(=O)[nH]3)cc2)cc1`: -13.5%. Next, `CCCCCCc1c(O)nc(SCC(=O)O)[nH]c1=O`: -23.9%. Next, `CCOC(=O)C1CCN(C(=O)CCS(=O)(=O)c2ccc3c(c2)CCN3C(=O)CC)CC1`: -16.7%.

With `CCOC(=O)c1sc2nc(Cc3ccc(Cl)cc3)[nH]c(=S)c2c1C`, the activity change, less the hit threshold was -4.8%. Next, `O=C(NC(=S)N1CCCC1)c1ccc(Cl)cc1`: 4.3% (active); `Cc1cc(=O)[nH]c(SCC(=O)Nc2ccccc2C#N)c1C#N`: -14.5%; `Brc1ccc(Nc2nc(-c3cccnc3)cs2)cc1`: -11.1%. Next, `Cc1nc2n(n1)CC(O)CS2` (configuration not stated): -16.3%; `CC1CCN(C(=S)NC(=O)c2cccs2)CC1`: 2.2% (active). Next, `COc1cc(OC)cc(C(=O)NC(=S)N2CCCCCC2)c1`: -13.9%; `O=[N+]([O-])c1cccc(NC(=S)Nc2nc(-c3ccccc3Cl)cs2)c1`: -7.3%. Regarding `O=C(O)c1cc(NN=C2c3ccccc3-c3ccccc32)ccc1Cl`, the activity change, less the hit threshold is 32.4% (active). Next, `COCCNC(=O)C(c1ccc(C)o1)N(Cc1ccc(OC)cc1)C(=O)Cn1nnc2ccccc21` (configuration not stated): 19.1% (active); `Cc1ccc(Cn2c(O)c(N=NC(=S)Nc3ccccc3F)c3ccccc32)cc1`: -11.4%; `CCN(CC)C(=S)NC(=O)c1ccc(F)cc1`: -10.2%. Next, `S=c1nc[nH]c2c1sc1nc(N3CCOCC3)c3c(c12)CCCC3`: 43.5% (active); `Brc1ccc(-c2noc(CCc3ccccc3)n2)cc1`: -24.9%. Next, `Nc1cccc(Oc2cnccn2)c1`: -17.9%; `N#CCCn1cc(/C=N/NC(=O)c2ccncc2)c(-c2ccc(F)cc2)n1`: -4.3%. On to `C/C(CC(=O)Nc1ccccn1)=N\NC(=O)C(=O)Nc1cccc(Cl)c1C`, for which the activity change, less the hit threshold is 1.1% (active).

As for `Oc1ccc(Cl)cc1C1=NNC(c2cccs2)C1` (configuration not stated), the activity change, less the hit threshold was 9.1% (active). Next, `C=CCNC(=O)c1ccccc1NC(=O)COc1ccc(OC)cc1`: -11.7%; `Cc1nc(NC(=O)c2ccco2)sc1C(=O)O`: -11.4%; `CC(C)CN1C(=O)/C(=C/c2ccco2)NC1=S`: -20.7%. As to `CCc1nnc(NC(=O)c2c(C)nn(-c3ccccc3)c2Cl)s1`, the activity change, less the hit threshold is -4.8%. Next, `Cc1cc(OCc2ccc(C(=O)Nc3ccc(C(=O)O)cc3)o2)ccc1Cl`: -15.9%. For `Cc1nnc(SCc2cc(=O)oc3cc(O)ccc23)n1Cc1ccccc1`, the activity change, less the hit threshold is -14.7%. `CC(C)COn1c(=S)[nH]c2ccccc2c1=O`: the activity change, less the hit threshold is 11.1% (active). Next, `Cn1c(O)c(N=Nc2nc(-c3ccccc3)cs2)c2ccccc21`: 67.2% (active); `CCC(C)C(NC(=O)C(C)NC(=O)CNC(=O)CNC(=O)OCc1ccccc1)C(=O)OC` (configuration not stated): -19.3%. As to `Cc1ccc(NC(=O)c2cc(NC(=O)/C=C\C(=O)O)ccc2N2CCCCC2)cc1`, the activity change, less the hit threshold is 3.1% (active).

Turning to `CC(C)N(Cc1ccccc1)C(=S)NC(=O)C1(C)CC1(Cl)Cl` (configuration not stated), the activity change, less the hit threshold was 32.4% (active). For the compound `O=C(N/N=C/c1ccc(Sc2ccccn2)o1)c1cc2ccccc2cc1O`, the activity change, less the hit threshold is -4.5%.

Turning to `CC(C)CC(=O)Nc1nc(=S)ss1`, the activity change, less the hit threshold was -15.9%. With `O=C(COC(=O)/C=C/c1ccc2c(c1)OCO2)NC1CC1`, the activity change, less the hit threshold was -11.4%. Next, `CCC(c1nnc(SCC(=O)NCCc2ccc(Cl)cc2Cl)o1)N(C)C` (configuration not stated): -31.5%; `CC1=C(C)CS(=O)N(c2ccc(S(N)(=O)=O)cc2)C1` (configuration not stated): -5.8%.

As to `COc1ccc(C(=O)c2oc3ccccc3c2N)cc1`, the activity change, less the hit threshold was -8.5%. Next, `CC(C)(C)n1nnnc1C(c1cccs1)N1CCN(Cc2ccccc2)CC1` (configuration not stated): -11.7%; `O=C(NC(=S)NC1CCCc2ccccc21)c1ccco1` (configuration not stated): 7% (active). Next, `Cc1cccc(NC(=S)N/N=C2\CC(C)(C)Oc3ccc(O)cc32)c1`: -9.9%. Regarding `COc1ccc(C(=O)CC(=O)C(=O)Nc2ccccc2)cc1`, the activity change, less the hit threshold is 3.1% (active). Next, `N#Cc1c(-c2ccc(Cl)cc2)cc(-c2cccs2)nc1SCC(=O)O`: -24.7%; `N/C(=N\OS(=O)(=O)c1cccc([N+](=O)[O-])c1)c1ccncc1`: 1.3% (active). As to `C=CCn1c(=S)[nH]c2cc(-c3ccccc3)sc2c1=O`, the activity change, less the hit threshold is -4.4%. For `CN(C1=C(NC(=O)c2ccccc2)C(=O)c2ccccc2C1=O)C1CCS(=O)(=O)C1` (configuration not stated), the activity change, less the hit threshold is -3.2%. Next, `Cc1ccc(CNC(=O)CN2C(C)CCCC2C)cc1` (configuration not stated): -17%.
